{
  "source": "PubChem BioAssay AID743286",
  "about": "(National Center for Advancing Translational Sciences (NCATS), 2014)",
  "note": "Screen size: about 1,100 compounds; about 340 (31%) were called active. Roughly 40% stayed inconclusive and do not appear here. The list is a sample of the results. A number with no mark means an inactive call. Calls follow the shape of the dose curve; as a rule, active = well fitted inhibition curve with a large enough effect; inconclusive = small, poorly fitted or top-dose-only effect; inactive = flat fitted curve, though single readings scatter. % is scaled to controls: 0 for no effect and ±100 for the full control effect; potency is read from the fitted curve at half-maximal effect.",
  "data": [
    {"target": "Phosphatidylinositol 5-phosphate 4-kinase type-2 alpha (Homo sapiens) (UniProt P48426)", "sequence (P48426 whole entry, looked up)": "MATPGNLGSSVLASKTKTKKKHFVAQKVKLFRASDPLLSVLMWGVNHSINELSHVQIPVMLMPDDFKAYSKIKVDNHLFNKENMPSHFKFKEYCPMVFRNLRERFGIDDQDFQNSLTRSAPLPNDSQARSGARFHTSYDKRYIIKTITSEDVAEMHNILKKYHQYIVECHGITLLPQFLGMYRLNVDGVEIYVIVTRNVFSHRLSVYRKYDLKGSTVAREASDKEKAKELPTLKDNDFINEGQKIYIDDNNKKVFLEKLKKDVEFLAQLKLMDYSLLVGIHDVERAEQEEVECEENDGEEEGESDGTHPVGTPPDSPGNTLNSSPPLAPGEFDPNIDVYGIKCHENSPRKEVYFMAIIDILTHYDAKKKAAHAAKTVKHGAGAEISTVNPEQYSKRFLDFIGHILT", "test": "qHTS for Inhibitors of PI5P4K: Confirmation in Primary Assay; also: nearly all actives have a fitted effect of over 65% in size", "details": "PI5P4Kalpha enzyme, ADP-Glo luminescence, 60 min; series mostly up to 76.9 µM; activity change, negative = inhibition: at the top concentration", "summary_of_the_method": "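Hits from a qHTS screen were retested in the same PI5P4Kα ADP-Glo format: 5 microM ATP, HEPES pH 7.4 buffer with CHAPS and EGTA, 60 min room-temperature reaction, single end-point luminescence read.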", "units": {"activity change, negative = inhibition": "%"}, "values": [
      {"smiles": "COCc1c(C(=O)N2CCc3ccccc32)oc2ccccc12", "activity change, negative = inhibition": 11.8},
      {"smiles": "CCCCC(=O)N(Cc1ccc2c(c1)OCO2)Cc1nc2ccccc2c(=O)[nH]1", "activity change, negative = inhibition": -1.7},
      {"smiles": "CCCn1c(=O)c2[nH]c(-c3ccc(S(=O)(=O)O)cc3)nc2n(CCC)c1=O", "Potency": "14.1 µM (active)"},
      {"smiles": "CC(C)(NC(=O)c1ccccc1)c1nc2ccccc2s1", "activity change, negative = inhibition": -17.8},
      {"smiles": "NC(=O)c1c(NC(=O)CN2CCCC2)sc2c1CCCC2", "activity change, negative = inhibition": -1.83},
      {"smiles": "O=C(CSc1n[nH]c(-c2cccnc2)n1)OC1CCCCC1", "activity change, negative = inhibition": -6.36},
      {"smiles": "Cc1ccc(NCC(=O)Nc2ccc(Br)cc2)cc1C", "activity change, negative = inhibition": 8.83},
      {"smiles": "Cn1nnc2cc(C(=O)NC3CC3)ccc21", "activity change, negative = inhibition": -7.92},
      {"smiles": "Cc1ccc(CNC(=O)CCS(=O)(=O)c2ccc(Cl)cc2)cc1", "activity change, negative = inhibition": 1.11},
      {"smiles": "Cc1cccc(-n2c(SCC(N)=O)nc3c(c2=O)C2(CCCC2)Cc2ccccc2-3)c1", "activity change, negative = inhibition": 3.23},
      {"smiles": "Cc1ccc(-c2cc(C(=O)O)c3cc(Br)ccc3n2)o1", "Potency": "25.1 µM (active)"},
      {"smiles": "O=C(NC1CC1)C1=C[C@@H](c2c[nH]c3ccccc23)C[C@@H](OCc2ccc(CO)cc2)O1", "activity change, negative = inhibition": -4.48},
      {"smiles": "CCCCCCCCN1C(=O)[C@H](CC(=O)NCc2ccc(C)o2)C[C@@]2(C(=O)OC)CC(C)(C)CC=C12", "activity change, negative = inhibition": -22},
      {"smiles": "COc1ccc(N2CCN(C(=O)c3[nH]c(C(F)(F)F)nc3-c3ccccc3)CC2)cc1", "activity change, negative = inhibition": -2.12},
      {"smiles": "O=C(Nc1ccc(O)c2c(=O)cc(-c3ccccc3Cl)oc12)c1ccc(Cl)c(Cl)c1", "activity change, negative = inhibition": -1.44},
      {"smiles": "O=C(Nc1ccc2nc(-c3ccco3)c(-c3ccco3)nc2c1)N1CCN(c2ccccn2)CC1", "Potency": "11.2 µM (active)"},
      {"smiles": "O=C(COc1ccc2ccccc2c1)Nc1cccc(C(=O)Nc2ccccc2C(=O)O)c1", "Potency": "20 µM (active)"},
      {"smiles": "Cc1ccccc1CNC(=O)c1ccc2nc([C@@H]3O[C@H](CO)[C@H](O)[C@H](O)[C@H]3O)[nH]c2c1", "activity change, negative = inhibition": 1.11},
      {"smiles": "CCn1cc(C(=O)N2CCN(c3cccc(C)c3C)CC2)c(=O)c2ccc(C)nc21", "activity change, negative = inhibition": -4.99},
      {"smiles": "CCNC(=O)COC(=O)c1cc(-c2ccco2)nc2ccccc12", "Potency": "14.1 µM (active)"},
      {"smiles": "CS(=O)(=O)c1ccc(C(=O)Nc2nc(-c3ccco3)c(-c3ccco3)s2)cc1", "activity change, negative = inhibition": -27.4},
      {"smiles": "O=C(NCc1ccc(F)cc1)C1CCN(c2cnccn2)CC1", "activity change, negative = inhibition": 4.11},
      {"smiles": "CC(=O)Nc1ccc2nc(SCC(=O)NCCOc3ccccc3)sc2c1", "activity change, negative = inhibition": -0.149},
      {"smiles": "O=C(CCN1CCc2ccccc2C(c2ccccc2)C1)c1ccc2c(c1)OCCO2", "note": "(stereo not drawn)", "activity change, negative = inhibition": 2.85},
      {"smiles": "COc1cc(NC2=Nc3cccc4cccc2c34)cc(OC)c1OC", "activity change, negative = inhibition": -1.43},
      {"smiles": "COc1ccc(CCNC(=O)C2CC(c3cccc(F)c3)=NO2)cc1", "note": "(stereo not drawn)", "activity change, negative = inhibition": -4.13},
      {"smiles": "Cc1cc(NC(=O)Nc2ccccc2[N+](=O)[O-])no1", "activity change, negative = inhibition": -3.15},
      {"smiles": "COc1ccccc1N(CC(=O)NCc1ccco1)S(=O)(=O)c1ccc(C)cc1", "Potency": "15.8 µM (active)"},
      {"smiles": "Cc1ccnc2nc(C(=O)OCC(=O)NC3CCCC(C)C3C)nn12", "note": "(stereo not drawn)", "activity change, negative = inhibition": 5.28},
      {"smiles": "CC1CCCCC1NC(=O)COC(=O)c1c2c(nc3ccccc13)/C(=C\\c1ccco1)CC2", "note": "(stereo not drawn)", "Potency": "1.26 µM (active)"},
      {"smiles": "Cc1ccc(C)c(S(=O)(=O)Nc2ccc3oc(C)c(C(=O)O)c3c2)c1", "Potency": "15.8 µM (active)"},
      {"smiles": "O=C(Nc1nccs1)c1cc(-c2ccco2)nc2ccccc12", "Potency": "3.98 µM (active)"},
      {"smiles": "COCCN(CC(=O)NCC1CCCO1)C(=O)CCC(=O)Nc1ccccn1", "note": "(stereo not drawn)", "activity change, negative = inhibition": -2.19},
      {"smiles": "COC(=O)Nc1ccc(S(=O)(=O)N2CCC(C(=O)N3CCC(C)CC3)CC2)cc1", "activity change, negative = inhibition": -3.71},
      {"smiles": "CC1CCCCN1C(=O)Cn1cnc2cc([N+](=O)[O-])ccc2c1=O", "note": "(stereo not drawn)", "activity change, negative = inhibition": -5.4},
      {"smiles": "O=C(c1ccc(Br)cc1)c1cc2ccc(O)cc2oc1=O", "Potency": "11.2 µM (active)"},
      {"smiles": "COc1cc(Cl)c(C)cc1NC(=O)CSc1sc2c(O)cc(=O)[nH]c2c1C#N", "Potency": "5.01 µM (active)"},
      {"smiles": "CCn1c(SCc2nc3sc(C(=O)O)c(C)c3c(=O)[nH]2)nc2ccccc21", "Potency": "12.6 µM (active)"}
    ]}
  ]
}
